Source: PubChem
Sampled rows, rich in hits. Any-hit rate of the full collection: about 28%.
CYP2C19 act: cytochrome P450 2C19 (human) activation | 96,000 tested, under 10 active | recombinant CYP2C19, luciferin-H EGE luminescence; hits give high values; 0 = fully inhibited enzyme, 1 = untreated enzyme | activation factor at 5 µM;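 active means activation factor of at least 2 at 5 µM in the primary screen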;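 further: 0 = wells with 2.5 mM tranylcypromine and 1 = vehicle-only wells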
Target sequence (P33261 whole entry, looked up): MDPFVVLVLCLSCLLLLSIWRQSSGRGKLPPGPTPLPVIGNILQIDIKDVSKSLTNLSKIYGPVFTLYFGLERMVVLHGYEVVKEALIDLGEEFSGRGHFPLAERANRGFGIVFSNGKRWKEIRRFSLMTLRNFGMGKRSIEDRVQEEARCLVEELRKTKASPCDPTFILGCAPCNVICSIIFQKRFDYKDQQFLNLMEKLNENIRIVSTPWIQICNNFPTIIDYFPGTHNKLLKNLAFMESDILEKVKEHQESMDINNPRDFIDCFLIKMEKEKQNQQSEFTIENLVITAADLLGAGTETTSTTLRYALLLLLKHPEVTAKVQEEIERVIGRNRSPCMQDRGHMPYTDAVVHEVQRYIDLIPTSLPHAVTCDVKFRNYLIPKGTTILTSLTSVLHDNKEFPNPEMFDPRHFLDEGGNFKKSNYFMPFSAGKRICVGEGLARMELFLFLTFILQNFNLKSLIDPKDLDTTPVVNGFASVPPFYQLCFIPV
Pyk2 oligo antag: Pyk2 (human) oligomerization antagonism | 99,000 compounds, 0.83% hits | Q14289 | Q293 cells, Pyk2 FERM NanoBiT luminescence; hits give low values | z-score (the deposit names both 25 µM and 10 µM);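 active means Z-score of -3 or lower, scaled per plate to the spread of control and sample wells; inactive means z-score above -3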;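 further: negative z-score means lost luminescence so less FERM oligomerization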
CYP2C9 activ: CYP2C9 (human) activation. 96,000 compounds, 1.4% hits. activation factor at 5 µM. AID 1024. P11712. recombinant CYP2C9, luciferin-H conversion, luminescence; hits give high values; factor 1 = untreated enzyme, 0 = blocked;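 active means activation factor of 2 or more for CYP2C9 at a 5 µM dose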;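 further: 0 = sulfaphenazole-blocked wells and 1 = vehicle-only wells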
CYP2C19 inhib: blocks human cytochrome P450 2C19 | AID 778 | inhibition, % at 5 µM | CYP2C19 Supersomes, luciferin-H EGE luminescence, 30 min | 96,000 compounds, 21% hits;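 active means CYP2C19 inhibition above a set limit at 5 µM in the primary screen, cut at about 50% in these data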;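 further: plate controls were negative control wells for no effect and 2.5 mM tranylcypromine positive control for full effect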
CYP2C9 inhib: inhibitors of human CYP2C9; P11712; CYP2C9 Supersomes, luciferin-H conversion, luminescence; inhibition, % at 5 µM; 96,000 compounds, 20% hits;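 active means blocking of liver enzyme CYP2C9 beyond about 50% at 5 µM, limit read from the data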
An asterisk follows results filed as active; x = no result given.

SMILES	CYP2C19 act	Pyk2 oligo antag	CYP2C9 activ	CYP2C19 inhib	CYP2C9 inhib
CCN(CC)CCOc1c(Br)ccc2c1sc1nc3n(c(=O)c12)CCC3	0.2	-0.42	0.8	83.8*	15.1
Nc1nc(SCc2ccc(Cl)cc2)ns1	0.6	-0.23	0.7	42.5	27.6
C=CCNC(=O)CN(c1cccc(Br)c1)S(C)(=O)=O	0.9	-0.32	1.3	12.1	-28.3
CCCn1c(=O)c2ccccc2n2c(SCc3nnc(-c4ccccc4Br)o3)nnc12	0.3	0.2	0.4	70.2*	58.4*
CCOC(=O)N1CCC(NC(=O)c2ccc(CS(=O)(=O)c3c(Cl)cccc3Cl)o2)CC1	1.1	x	0.3	-6.8	66.2*
CCC(=O)OCc1c(C(F)(F)F)nn(C)c1Sc1ccc(F)cc1	0.4	-0.32	0.6	61.1*	41.3
COc1ccc(OC(=O)Nc2ccccc2)cc1	0.2	0.38	0.3	78.3*	66.9*
CC(=O)c1cccc(NC(=O)CN2C(=O)COc3ccc(Cl)cc32)c1	0.6	1.17	0.4	37.6	62.2*
CCN1CCN(C(=O)c2c(-c3c(F)cccc3Cl)noc2C)CC1	1	-0.53	1.2	-4.7	-18.4
COc1ccc(CNC(=O)c2csnn2)cc1	0.5	0.46	1	52.3*	3.7
COC(=O)c1ccc(CSc2nc3ccccc3[nH]2)o1	0.2	2.01	0.6	81.3*	36.1
CCc1c(C)nc(SCC(=O)CC(=O)OC(C)C)c(C#N)c1C	0.2	-1.31	0.6	77.0*	35.7
O=C(CSc1ncc(-c2ccccc2)n1CC1CCCO1)N1CCCCC1 (stereo not drawn)	0.4	-0.11	0.9	58.1*	8.8
Cc1noc(C)c1COC(=O)c1ccccc1NC(=O)Cc1ccccc1	0	-0.95	0	99.0*	97.5*
O=C(CN1CCCCCC1)Nc1ccc(F)c(F)c1F	0.3	0.34	0.9	71.6*	8.0
O=C1c2ccccc2NC(c2ccc(F)cc2)N1Cc1ccco1 (stereo not drawn)	0.5	-1.83	0.3	53.0*	67.7*
Cc1ccc(OCC2Cn3c(nc4c3c(=O)[nH]c(=O)n4C)O2)cc1 (stereo not drawn)	1.1	1.07	1.2	-15.0	-24.1
Cc1ccc(N(C(C)C(=O)N2CCCCC2)S(C)(=O)=O)cc1C (stereo not drawn)	0.2	2.41	0.9	81.7*	5.8
O=C(NC1CCCCC1)C(c1cccs1)N(Cc1cccs1)C(=O)c1ccco1 (stereo not drawn)	0.4	-2.86	0.5	55.2*	53.1*
O=C(OCC(=O)N1CCN(C(=O)COC(=O)c2ccncc2)CC1)c1ccncc1	1.3	1.23	1.2	-25.1	-20.2
CCCCCCCc1c(C)nc(N2CCOCC2)[nH]c1=O	0.5	-0.39	0.3	50.6*	74.2*
Cn1c(Cc2cccs2)nnc1SCC(=O)N1CCc2ccccc21	0.9	1.31	1	9.0	2.5
CCOC(=O)c1c(NC(=O)c2ccccc2Br)sc2c1CCc1ccccc1-2	0.9	-0.75	0.8	7.5	24.3
Cc1cc(=O)oc2c(C)c(OCC(=O)N(C)C)ccc12	0.9	-0.27	0.6	11.1	36.4
O=C(NNC(=O)c1cccnc1SCc1cccc([N+](=O)[O-])c1)c1ccccn1	x	1.02	x	x	x
SMILES	CYP2C19 act	Pyk2 oligo antag	CYP2C9 activ	CYP2C19 inhib	CYP2C9 inhib
CCc1c(C)nc2ncnn2c1N1CCCC(C(=O)NCc2ccc3c(c2)OCO3)C1 (stereo not drawn)	0.7	1.04	0.3	29.0	70.1*
Nc1nnc(SCC(=O)N2CCN(Cc3ccccc3)CC2)s1	0.3	0.47	0.5	68.4*	52.9*
c1ccc2c(c1)OCC(c1nnc3sc(-c4cnccn4)nn13)O2 (stereo not drawn)	0.8	0.53	1	20.6	-4.2
CCCc1nc(SCc2cccnc2)c2c(=O)n(C)c(=O)n(C)c2n1	0	x	0.1	100.3*	89.5*
Clc1ccc(CSc2nnc(-c3ccncc3)o2)c(Cl)c1	0.2	0.54	0.3	80.7*	70.4*
N#C/C(=C/c1ccco1)c1nc2ccccc2s1	x	-1.13	x	x	x
COC(=O)C1=C(C)N(C2CCCC2)C(=O)C1(NC(C)=O)C(F)(F)F (stereo not drawn)	1.2	-0.88	1.2	-18.6	-16.6
CCCS(=O)(=O)N1CCN(S(=O)(=O)c2ccc(F)cc2)CC1	x	0.56	x	x	x
Cc1cc(C(=O)CSc2nnnn2C)c(C)n1-c1ccc2c(c1)OCCO2	0.5	0.32	0.4	51.6*	60.5*
Cc1ccc(OCCC(=O)OCC(=O)N2c3ccccc3CC2C)cc1 (stereo not drawn)	1	2.47	1.5	4.2	-49.4
CN1CCCCc2c1[nH]c1ccccc1c2=O	1	0.13	1.3	-0.1	-32.0
O=C(c1ccc(F)cc1)N1CCN(c2cc(N3CCCCC3)c(F)cc2[N+](=O)[O-])CC1	0.1	-0.25	0.1	94.9*	85.7*
CSC1=NCCN1C(=O)c1ccc(S(=O)(=O)N2CCCC2)cc1	1.1	x	1.1	-6.1	-5.4
CCCCCCn1c(=O)c(-c2ccccc2)c(O)c2ccccc21	0.6	-0.05	0.2	35.2	75.9*
C=CCN=C1CC(C)(C)CC(=O)/C1=C(/O)CCC(=O)OC	0.7	0.07	1	26.1	-4.2
CCOC(=O)c1[nH]nc2c1C(=O)N(Cc1ccccc1)C2=O	0.7	-0.05	0.8	34.0	20.2
CC(C)C(=O)N1C2CCC1CC(O)(c1ccc(F)cc1)C2 (stereo not drawn)	1	0.93	0.8	-3.6	20.9
CCC(CC)c1nnc(NC(=O)CCCN2C(=O)c3ccccc3C2=O)s1	0.6	0.27	0.3	41.4	71.5*
Cn1c(=O)n(C)c2cc(NC(=O)CCl)ccc21	0.9	-0.54	0.7	6.4	34.6
Cc1ccc(NC2=CC(=O)CCC2)cc1C	0.9	0.99	1	10.1	1.7
COC(=O)c1cc(C(=O)OC)n(Cc2ccc(F)cc2)n1	0.3	-0.59	0.7	74.2*	29.0
Cn1c(N)c(C(=O)COC(=O)C2CCCCC2)c(=O)n(C)c1=O	0.9	0.16	1	10.6	-3.7
COc1ccc(S(=O)(=O)N2CCN(S(=O)(=O)c3ccc4c(c3)OCCO4)CC2)cc1	1	0.07	1	1.5	4.2
